In PubChem BioAssay (NCI):
Compounds without any hit were thinned out: in the full panel of roughly 83,000, 20% have a hit.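 Testing used 96-well plates and a 48-hour single-concentration exposure. Example: -40 means 40% of the starting cells died.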 Calls of active or inactive are those of the source. How the source made its calls: active means growth percent below 10; inactive means the rest.

What follows are compounds tested on HL-60(TB) leukemia (assay: NCI-60 one-dose screen, 48 h (100 = growth as untreated, 0 = no growth, -100 = all killed)). Conditions: 10 µM unless noted.

| SMILES | growth |
| --- | --- |
| CC(=O)Nc1ccc(C(=O)c2ccc(S(=O)(=O)Nc3ccccc3)cc2)cc1 | 102% (inactive) |
| O=C1/C(=C/c2ccc(Oc3ccccc3)cc2)N=C(c2ccccc2)N1CCc1cccs1 | 86% (inactive) |
| CN1CCN(C(=O)OCc2nc3c(N4CCOCC4)nc(Cl)nc3n2C)CC1 | -53.4% (active) |
| O=C(c1ccc(O)cc1)c1ccc(O)cc1 | 117% (inactive) |
| C/C(=N\O)[C@@H]1CC[C@]2(CO)CC[C@]3(C)[C@H](CC[C@@H]4[C@@]5(C)CCCNC(C)(C)[C@@H]5CC[C@]43C)[C@@H]12 | 95.1% (inactive) |
| Nc1ccc(N=Nc2ccccc2)c2cc(S(=O)(=O)O)ccc12 | 103% (inactive) |
| CN(C)c1ncnc2c1ncn2C1CCCCO1 (centres undefined) | 96.3% (inactive) |
| N#Cc1c(NC(=O)c2ccc(Br)cc2)sc2c1CCCC2 | 14.1% (inactive) |
| COc1cc(-c2n/c(=C\c3c(O)[nH]c4cc(Cl)ccc34)cc3c2=Nc2ccccc2-3)cc(OC)c1OC | 89.6% (inactive) |
| CCN(CCNc1ccc(C)c2sc3ccccc3c(=O)c12)CC(C)(C)O | 43.5% (inactive) |
| COc1cccc(CNc2cccc3cn[nH]c23)c1O | 144% (inactive) |
| Fc1ccc2[nH]c3c(NCCCN4CCOCC4)ncnc3c2c1 | 109% (inactive) |
| COC(=O)c1cccc([N+](=O)[O-])c1 | 121% (inactive) |
| COc1ccc(/C=N/c2cc(C(C)(C)C)nn2-c2ccccc2)cc1 | 88.3% (inactive) |
| C/C(=N\O)c1ccc(NC(=O)CSc2nnc(-c3cc(-c4ccc(S(N)(=O)=O)cc4)nc4ccccc34)n2-c2ccccc2)cc1 | 24.1% (inactive) |
| C=CCc1c(O)c(C(=O)/C=C/c2ccccc2)c(OC)c2ccoc12 | 36.3% (inactive) |
| N#Cc1c(-c2ccc(F)cc2)cc(-c2cccc(Cl)c2)[nH]c1=O | 84.9% (inactive) |
| COc1ccc2c(c1)C=CC(C#N)N2C(=O)c1ccccc1 (centres undefined) | -24.7% (active) |
| C[N+](C)(C)CN1C(=O)c2ccccc2C1=O | 96.1% (inactive) |
| c1ccc(-c2cn3c(ccc4ccccc43)n2)cc1 | 24.4% (inactive) |
| COc1ccc(-c2nc(-c3nc4cc(C)c(C)cc4[nH]3)cc3c2[nH]c2ccccc23)cc1 | -31.9% (active) |
| Cc1ccc(C(=O)O)c(N)c1C | 95.1% (inactive) |
| Nc1ncc(-c2ccc3ncnc(N4CCc5cc(F)c(Cl)cc54)c3c2)cc1C=O | 2.72% (active) |
| CCCCCCCCCCCCCCCCCC(=O)[O][Sn]([CH2]CCC)([CH2]CCC)[CH2]CCC | -18.5% (active) |
